About 83,000 compounds went through this panel and 20% of them were active in at least one assay; those are over-represented in the sample as a whole.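 In brief: 96-well plates, 48 h treatment, single concentration, percent growth endpoint.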 Unmarked numbers belong to inactive results. Activity calls are given as the source filed them. How the source made its calls: active means growth percent below 10; inactive means the rest.
Tests used:
Test in all cases: NCI-60 one-dose screen, 48 h (100 = growth as untreated, 0 = no growth, -100 = all killed)
Settings in all cases: 10 µM unless noted
[1] = tested on: RPMI-8226 leukemia
[2] = tested on: OVCAR-8 ovarian
[3] = tested on: OVCAR-5 ovarian
[4] = tested on: OVCAR-4 ovarian
[5] = tested on: SK-OV-3 ovarian
[6] = tested on: IGROV1 ovarian
[7] = tested on: OVCAR-3 ovarian
[8] = tested on: HS 578T breast
[9] = tested on: NCI/ADR-RES ovarian

Compound | growth [1] | growth [2] | growth [3] | growth [4] | growth [5] | growth [6] | growth [7] | growth [8] | growth [9]
NS(=O)(=O)c1ccc(-n2nc(-c3ccc(Cl)cc3)c3ccccc3c2=O)cc1 | 84.6% | 96.9% | 93.7% | 93.7% | 96.9% | 75.5% | 108% | 88.7% | 86.2%
O=[N+]([O-])c1ccc(Cl)c(-c2cc(CCCCO)on2)c1 | 105% | 105% | 101% | 97.4% | 113% | 105% | 111% | – | 101%
CN(C(=O)NCc1cccc(F)c1Cl)[C@H](COC(=O)Nc1cc2ccccc2cn1)CC(O)CO (some centres undefined) | 119% | 88.1% | 95.8% | 94.6% | 78.5% | 71.9% | 103% | -0.749% (active) | 98.6%
Cc1oc2nc[nH]c(=O)c2c1C(=O)/C=C/c1ccc(Br)cc1 | -3.59% (active) | 7.33% (active) | 22.3% | 36% | 31.5% | 8.79% (active) | -10.9% (active) | – | -30.5% (active)
Cc1nc(/N=C(\N)NC(=O)Nc2ccccc2Cl)sc1C | 8.06% (active) | 33.9% | 51.3% | 55.1% | 45.4% | 42.8% | 12.1% | – | 15.7%
C[C@]12CC[C@@H]3c4cc(OC(F)F)c(OS(N)(=O)=O)cc4CC[C@H]3[C@@H]1CC[C@@H]2OS(N)(=O)=O | 39.3% | 46.2% | 94.9% | 76.1% | 44.7% | 47.6% | 16.2% | 5.84% (active) | 11.3%
COc1nc2ccccc2cc1-c1nc2c(cnn2-c2ccc(Br)cc2)c(=O)[nH]1 | 20.7% | 27.7% | 44.1% | 57.3% | 15.1% | 41.8% | -34.2% (active) | 23% | 4.99% (active)
NC[C@@H]1O[C@H](O[C@@H]2[C@@H](CO)OC(O[C@@H]3[C@@H](O)[C@H](N)C[C@H](N)[C@H]3OC3O[C@H](CN)[C@@H](O)[C@H](O)[C@H]3N)[C@@H]2O)[C@H](N)[C@@H](O)[C@@H]1O (some centres undefined) | 104% | – | 104% | 107% | 119% | 110% | 111% | 111% | 105%
N/C(=N\c1nc2ccccc2s1)NC(=O)Nc1cccc2ccccc12 | 13.8% | 32.9% | – | 60.8% | 40.4% | 33.6% | -14.2% (active) | 16.6% | -7.24% (active)
Cc1cc(Cl)ccc1NS(=O)(=O)c1ccc(-c2cnc(C3CC3)o2)cc1 | 19.3% | 27.4% | – | 40% | 50.8% | 23.3% | -16.9% (active) | 22.1% | 6.12% (active)
O=C(CS(=O)c1oc(-c2cccs2)nc1S(=O)(=O)c1ccc(Br)cc1)c1ccccc1 (centres undefined) | 91.8% | 91.4% | – | 75.2% | 89.8% | 101% | 103% | 79.5% | 93.8%
O=c1[nH]c2c(ccc3cnccc32)c2c1CCC2 | -31% (active) | 13.9% | – | 28.3% | 3.27% (active) | -71% (active) | -27% (active) | -21.8% (active) | 7.35% (active)
O=S(=O)(NCCCNc1cc(-c2c(-c3cccc(O)c3)nc3sccn23)ccn1)c1cccc2ccccc12 | 8.85% (active) | 19% | – | 36.4% | 58.2% | 30.6% | 40.1% | 22.7% | 77%
O=C(Cc1ccc(F)c(Cl)c1)Nc1cc(C2(C(F)(F)F)CC2)nn1CC1CCCCC1 | 4.24% (active) | 8.52% (active) | – | 13.5% | -19.9% (active) | 24.5% | 6.25% (active) | -0.843% (active) | 4.86% (active)
Cc1nc2ccccc2c(/C=C/c2ccccc2)c1C(=O)/C=C/c1ccc(C(F)(F)F)cc1 | -29.1% (active) | 10.3% | – | -42.8% (active) | 7.69% (active) | -72.4% (active) | -86.5% (active) | -10.9% (active) | -1.24% (active)
O=c1ccc(N=Nc2ccccc2)ccc1Cl | 25.1% | – | 120% | 84.6% | 93.8% | 80.7% | 23.7% | 92.4% | -4.66% (active)
O=c1ccc(N=Nc2ccc([N+](=O)[O-])cc2)ccc1O | 22.4% | 9.9% (active) | 48.5% | 29.6% | 78.6% | 21.4% | 8.96% (active) | – | -1.1% (active)
COc1cc(C(=O)c2cnc(-c3cccc4[nH]ccc34)[nH]2)cc(OC)c1OC | 15.8% | – | 50.1% | 38.9% | 35.6% | 26.6% | -18.1% (active) | 30.9% | 11.2%

Compound | growth [1] | growth [2] | growth [3] | growth [4] | growth [5] | growth [6] | growth [7] | growth [8] | growth [9]
O=c1[nH][n+](-c2ccc(Br)cc2)no1 | 56.6% | 55.7% | – | 57.9% | 82.3% | 62.1% | 58.8% | 97.7% | 73.9%
O=C1CSC(c2c(Cl)cccc2Cl)N1c1nc(Cl)cc(=O)[nH]1 (centres undefined) | 58.7% | – | 94.4% | 130% | 109% | 71.9% | 107% | 109% | 95%
C[C@]12CC[C@@H]3c4cc(OC(F)F)c(OS(N)(=O)=O)cc4CC[C@H]3[C@@H]1CC[C@@H]2O | 17.8% | 35.3% | – | 63.2% | 40.8% | 34.5% | -49.8% (active) | 27.8% | -1.45% (active)
CC(=O)O.CN1[CH-]N(Cc2ccc(C#N)cc2)c2ccccc21.[Ag+] | 88.8% | 101% | – | 112% | 120% | 111% | 116% | 103% | 109%
COc1cc(C(=O)c2cnc(-c3c[nH]c4cccc(C)c34)[nH]2)cc(OC)c1OC | 10% | – | 46.5% | 34.5% | 41.1% | 22.1% | -49% (active) | 21.2% | 3.24% (active)
CNc1nc2c(s1)C(c1cccc(F)c1)CC(=O)N2 (centres undefined) | 106% | 102% | – | 107% | 100% | 107% | 99.1% | 94.3% | 103%
COc1ccc(-c2cc(-c3cc(OC)c(OC)c(OC)c3)nc(N3CCOCC3)c2C#N)cc1 | 63.7% | 78.9% | – | 85.8% | 98.2% | 77.6% | 82.9% | 67.5% | 29.9%
O=C(CCc1nnc(-c2c(Cl)cccc2Cl)o1)c1nc2ccccc2[nH]1 | 30.9% | – | 81.2% | 58.8% | 64.8% | 57.6% | 66.4% | 82.3% | 63.3%
c1ccc(Nc2cc(-c3cccnc3)[nH]n2)cc1 | 103% | 95.8% | – | 96.6% | 92.9% | 95.7% | 100% | 101% | 105%
CSc1ncccc1C(=O)OCC(=O)Nc1oc(C)c2c(C)n[nH]c(=O)c12 | 72.8% | – | 94.3% | 104% | 96% | -4.78% (active) | 106% | 104% | 102%
NC(=O)Nc1ccc2ncnc(Nc3ccc(Cl)cc3)c2c1 | 101% | – | 83.6% | 91.9% | 30.2% | 61% | 74.2% | 87.8% | 88.7%
CC1(C)C2CC1C1(/C=N\Nc3ccccc3)C(C2)C(C#N)(C#N)C1(C#N)C#N (centres undefined) | 90.1% | – | 103% | 82.5% | 97.4% | 64.8% | 84.7% | 93.9% | 87.8%
C=C1CC[C@@]2(C#N)[C@H]3[C@H](CC[C@@H]2C)[C@@H](C)C[C@@H](CC(C)(C)C#N)[C@H]13 | 40.3% | – | 48.5% | 37.7% | 46.1% | 42.9% | 51% | 30.2% | 35.4%
[O-][n+]1c2ccccc2[n+]([O-])c2c3ccccc3[nH]c21 | 57.9% | – | 21% | 34.4% | 42.8% | 13.8% | -20.6% (active) | 96.3% | 65.4%
O=C(/C=C/c1sc(Cl)nc1Cl)c1ccc(F)cc1 | 0.843% (active) | 83.7% | – | 102% | 99.4% | 94.8% | 9.39% (active) | 86.8% | 98.5%
CCc1nnc(NC(=O)c2nnn(-c3ccccc3)c2-c2ccco2)s1 | 91% | – | 101% | 80.3% | 82.3% | 103% | 103% | 92.5% | 100%
Cc1ccc(C(=O)NCCNc2nccc(-c3c(-c4cccc(F)c4)nc4sccn34)n2)cc1 | 53.8% | 55% | – | 67.8% | 64.3% | 23.1% | 61.6% | 33% | 55.6%
